Activity calls are given as the source filed them.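 The calls were made as follows: active = significant rise in the time treated SMA model mouse pups take to turn upright when laid on their backs; inactive = no significant rise in righting time.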
Assay: Extended Characterization of SMN2 Inhibitors: Righting Time Studies
Details: SMNdelta7 SMA mice, 50 mg/kg ip
Text: Spinal muscular atrophy (SMA) is caused by insufficient levels of the survival motor neuron protein SMN. The SMN locus on chromosome 5q13 contains two inverted copies of SMN called SMN1 and SMN2 which are 99% identical at the amino acid level. SMN1 is a fully functional protein and SMN2 skips exon 7 90% of the time. Skipping of exon 7 produces non-functional protein product. 10% of the SMN2 protein includes exon 7 and is fully functional. In the SMA disease state, mutations in the SMN1 locus are the cause of the disease state. Because only 10% of SMN2 is of the fully functional form, it is not sufficient to overcome the deficiency produced by the loss of the SMN1 product. A therapy that either increase the amount of SMN2 product made or to increase the inclusion of exon 7 has been proposed for the treatment of SMA. We have previously filed a probe report and have now done further SAR and further characterized the resulting compounds in mice studies. Here we tested the new compound to see if there was an improval in righting time when administered to SMNdelta7 SMA mice. NIH Chemical Genomics Center [NCGC] NIH Molecular Libraries Probe Production centers Network [MLPCN] MLPCN Grant: R03 MH084179 Assay Submitter (PI): Elliot Androphy […]

Compound	outcome
O=C(O)C1CCN(c2ncc(-c3ccc4c(c3)OCCCO4)s2)CC1	active; yes

— PubChem BioAssay AID687012 (National Center for Advancing Translational Sciences (NCATS), 2013)
